Source: PubChem BioAssay (NCATS)
Records with an inconclusive call do not appear. Calls of active or inactive are those of the source. The call rests on the fitted dose curve; in most records, active means well fitted curve in the direction sought with a large enough effect; inconclusive means small, poorly fitted or top-dose-only effect, or another doubt; inactive means no such curve, though single readings can be large; an effect the other way counts as inactive or inconclusive.

biological target: DNA repair nuclease/redox regulator APEX1 (Homo sapiens) (UniProt P27695); assay: qHTS Validation Assay for Inhibitors of the Human Apurinic/apyrimidinic Endonuclease 1 (APE1) (AID 1705;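 further: TAMRA fluorescence gain over two minutes as APE1 cuts a quenched THF abasic duplex; on the % scale 0 is the no-effect control and ±100 the full control effect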); conditions: purified APE1 endonuclease activity, fluorescence, titration; series mostly up to 57.1 µM; activity change, negative = inhibition: at the top concentration
Summary of the method: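 Fluorogenic double-stranded THF abasic-site substrate (5'-TAMRA/3'-BHQ-2), 50 nM final. Enzyme preincubated with compound 15 min at room temperature, then substrate added. Kinetic fluorescence (ex 525/em 598 nm) read three times at 60 s intervals; activity taken as third-minus-first read difference.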

Chain of DNA repair nuclease/redox regulator APEX1 (Homo sapiens) (P27695 whole entry, looked up): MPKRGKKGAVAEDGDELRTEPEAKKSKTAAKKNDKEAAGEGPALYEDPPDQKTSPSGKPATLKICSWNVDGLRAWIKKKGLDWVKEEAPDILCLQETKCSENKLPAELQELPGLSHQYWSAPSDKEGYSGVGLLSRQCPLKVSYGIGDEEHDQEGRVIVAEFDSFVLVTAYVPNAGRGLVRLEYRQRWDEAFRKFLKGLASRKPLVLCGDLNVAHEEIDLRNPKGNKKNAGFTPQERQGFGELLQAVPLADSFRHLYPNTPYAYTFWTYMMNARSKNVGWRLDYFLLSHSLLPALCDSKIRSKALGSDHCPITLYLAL

Compound | activity change, negative = inhibition
CCC(C)N(C)C(=O)c1cc2ccccc2c(-c2ccccc2Cl)n1 (stereo unspecified) | -5.01% (inactive)
N[C@@H]1CONC1=O | 2.33% (inactive)
Cc1ccc(N(CC2=NCCN2)c2cccc(O)c2)cc1 | 0.61% (inactive)
NCCc1ccc(O)c(O)c1 | 2.42% (inactive)
Clc1cccc(Cl)c1NC1=NCCN1 | -2.82% (inactive)
NS(=O)(=O)c1cc2c(cc1Cl)NC=NS2(=O)=O | 6.08% (inactive)
CCCCNc1cc(C(=O)O)cc(S(N)(=O)=O)c1Oc1ccccc1 | 0.513% (inactive)
CC(=O)Oc1ccccc1C(=O)O | -3.33% (inactive)
CCOC(=O)C1=C[C@]2(CC)CCCN3CCc4c(n1c1ccccc41)[C@@H]32 | -5.96% (inactive)
Nc1ccc(S(=O)(=O)Nc2ccnn2-c2ccccc2)cc1 | 5.51% (inactive)
Cc1[nH]c(=O)c(C#N)cc1-c1ccncc1 | 0.262% (inactive)
NCCCC(N)(C(=O)O)C(F)F (stereo unspecified) | -5.98% (inactive)
NC[C@H](O)c1ccc(O)c(O)c1 | -0.795% (inactive)
Cc1oncc1C(=O)Nc1ccc(C(F)(F)F)cc1 | -6.4% (inactive)
CCN(CC)CCCC(C)Nc1ccnc2cc(Cl)ccc12 (stereo unspecified) | 3.28% (inactive)
Cn1cnc([N+](=O)[O-])c1Sc1ncnc2nc[nH]c12 | -0.84% (inactive)
NNCCc1ccccc1 | -3.11% (inactive)
Nc1nc2ccc(OC(F)(F)F)cc2s1 | 3.61% (inactive)
Cc1cnc(NC(=O)C2=C(O)c3ccccc3S(=O)(=O)N2C)s1 | 3.61% (inactive)
N=c1nc(N2CCCCC2)cc(N)n1O | 7.52% (inactive)
O=C1CCC(N2C(=O)c3ccccc3C2=O)C(=O)N1 (stereo unspecified) | -11.5% (inactive)

test system: not listed separately; assay: Counterscreen for APE1 Inhibitors: Fluorescent Dye Displacement Validation Assay (AID 1707); conditions: fluorescent dye displacement from DNA; series mostly up to 57.1 µM; activity change, negative = inhibition: at the top concentration;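 further: plate controls were ThO with dsDNA and no compound for no effect and ThO without dsDNA for full effect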
Summary of the method: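 Endpoint fluorescence read at 480 nm excitation / 540 nm emission; DNA-binding compounds lower signal by displacing 250 nM Thiazole Orange from 50 nM dsDNA containing a tetrahydrofuran abasic site, Tris-HCl pH7.5 buffer with NaCl and MgCl2.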

Compound | activity change, negative = inhibition
CCC(C)N(C)C(=O)c1cc2ccccc2c(-c2ccccc2Cl)n1 (stereo unspecified) | -0.912% (inactive)
N[C@@H]1CONC1=O | -0.426% (inactive)
Cc1ccc(N(CC2=NCCN2)c2cccc(O)c2)cc1 | -1.73% (inactive)
NCCc1ccc(O)c(O)c1 | 2.95% (inactive)
Clc1cccc(Cl)c1NC1=NCCN1 | 0.196% (inactive)
NS(=O)(=O)c1cc2c(cc1Cl)NC=NS2(=O)=O | -0.0302% (inactive)
CCCCNc1cc(C(=O)O)cc(S(N)(=O)=O)c1Oc1ccccc1 | 2.04% (inactive)
CC(=O)Oc1ccccc1C(=O)O | 2.98% (inactive)
CCOC(=O)C1=C[C@]2(CC)CCCN3CCc4c(n1c1ccccc41)[C@@H]32 | -1.12% (inactive)
Nc1ccc(S(=O)(=O)Nc2ccnn2-c2ccccc2)cc1 | 4.65% (inactive)
Cc1[nH]c(=O)c(C#N)cc1-c1ccncc1 | 0.637% (inactive)
NCCCC(N)(C(=O)O)C(F)F (stereo unspecified) | 1.69% (inactive)
NC[C@H](O)c1ccc(O)c(O)c1 | -0.74% (inactive)
Cc1oncc1C(=O)Nc1ccc(C(F)(F)F)cc1 | 18.9% (inactive)
CCN(CC)CCCC(C)Nc1ccnc2cc(Cl)ccc12 (stereo unspecified) | -0.395% (inactive)
Cn1cnc([N+](=O)[O-])c1Sc1ncnc2nc[nH]c12 | -0.655% (inactive)
NNCCc1ccccc1 | 1.68% (inactive)
Nc1nc2ccc(OC(F)(F)F)cc2s1 | -2.21% (inactive)
Cc1cnc(NC(=O)C2=C(O)c3ccccc3S(=O)(=O)N2C)s1 | -0.397% (inactive)
N=c1nc(N2CCCCC2)cc(N)n1O | 6.68% (inactive)
O=C1CCC(N2C(=O)c3ccccc3C2=O)C(=O)N1 (stereo unspecified) | 1.38% (inactive)

biological target: Endonuclease 4 (Escherichia coli (strain K12)) (UniProt P0A6C1); assay: Counterscreen for APE1 Inhibitors: qHTS Validation Assay for Inhibitors of Endonuclease IV (AID 1708); further: on the % scale 0 is the no-effect control and ±100 the full control effect; conditions: E. coli endonuclease IV, DNA cleavage fluorescence; series mostly up to 57.1 µM; activity change, negative = inhibition: at the top concentration
Summary of the method: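 Read-out: fluorescence rise (ex 525/em 598 nm) from incision of a TAMRA/BHQ-2 double-stranded THF abasic-site substrate (50 nM), measured kinetically; third-minus-first read difference gave reaction progress. Enzyme 2 nM.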

Compound | activity change, negative = inhibition
N[C@@H]1CONC1=O | 3.37% (inactive)
Cc1ccc(N(CC2=NCCN2)c2cccc(O)c2)cc1 | -6.1% (inactive)
NCCc1ccc(O)c(O)c1 | 2.73% (inactive)
Clc1cccc(Cl)c1NC1=NCCN1 | -11.2% (inactive)
NS(=O)(=O)c1cc2c(cc1Cl)NC=NS2(=O)=O | -4.5% (inactive)
CCCCNc1cc(C(=O)O)cc(S(N)(=O)=O)c1Oc1ccccc1 | 1.2% (inactive)
CC(=O)Oc1ccccc1C(=O)O | -8.67% (inactive)
CCOC(=O)C1=C[C@]2(CC)CCCN3CCc4c(n1c1ccccc41)[C@@H]32 | -0.321% (inactive)
Nc1ccc(S(=O)(=O)Nc2ccnn2-c2ccccc2)cc1 | 0.161% (inactive)
Cc1[nH]c(=O)c(C#N)cc1-c1ccncc1 | -4.82% (inactive)
NCCCC(N)(C(=O)O)C(F)F (stereo unspecified) | -8.59% (inactive)
NC[C@H](O)c1ccc(O)c(O)c1 | 5.22% (inactive)
Cc1oncc1C(=O)Nc1ccc(C(F)(F)F)cc1 | -8.51% (inactive)
Cn1cnc([N+](=O)[O-])c1Sc1ncnc2nc[nH]c12 | -7.55% (inactive)
NNCCc1ccccc1 | -4.1% (inactive)
Nc1nc2ccc(OC(F)(F)F)cc2s1 | -9.16% (inactive)
Cc1cnc(NC(=O)C2=C(O)c3ccccc3S(=O)(=O)N2C)s1 | -6.75% (inactive)
N=c1nc(N2CCCCC2)cc(N)n1O | -12.8% (inactive)
O=C1CCC(N2C(=O)c3ccccc3C2=O)C(=O)N1 (stereo unspecified) | -6.35% (inactive)

test system: not listed separately; assay: qHTS for differential inhibitors of proliferation of Plasmodium falciparum line 7G8 (AID 1815); conditions: Plasmodium falciparum 7G8 proliferation inhibition; series mostly up to 28.7 µM; activity change, negative = inhibition: at the top concentration;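 further: parasite growth measured after three days of incubation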; further: potency means the concentration at half of the fitted maximal effect;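 on activity change, negative = inhibition: plate controls were vehicle wells for no effect and reference inhibitor wells for full effect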

Compound | Potency | activity change, negative = inhibition
CCC(C)N(C)C(=O)c1cc2ccccc2c(-c2ccccc2Cl)n1 (stereo unspecified) | 7.94 µM (active) | 
N[C@@H]1CONC1=O |  | -22.4% (inactive)
Clc1cccc(Cl)c1NC1=NCCN1 |  | -12.8% (inactive)
NS(=O)(=O)c1cc2c(cc1Cl)NC=NS2(=O)=O |  | -3.88% (inactive)
CCCCNc1cc(C(=O)O)cc(S(N)(=O)=O)c1Oc1ccccc1 |  | 3.06% (inactive)
CC(=O)Oc1ccccc1C(=O)O |  | -4.58% (inactive)
CCOC(=O)C1=C[C@]2(CC)CCCN3CCc4c(n1c1ccccc41)[C@@H]32 | 7.08 µM (active) | 
Nc1ccc(S(=O)(=O)Nc2ccnn2-c2ccccc2)cc1 |  | -8.29% (inactive)
Cc1[nH]c(=O)c(C#N)cc1-c1ccncc1 |  | -2.33% (inactive)
NCCCC(N)(C(=O)O)C(F)F (stereo unspecified) |  | 5.72% (inactive)
Cc1oncc1C(=O)Nc1ccc(C(F)(F)F)cc1 |  | -19.5% (inactive)
CCN(CC)CCCC(C)Nc1ccnc2cc(Cl)ccc12 (stereo unspecified) | 2.51 µM (active) | 
Nc1nc2ccc(OC(F)(F)F)cc2s1 |  | -27.9% (inactive)
N=c1nc(N2CCCCC2)cc(N)n1O |  | -1.16% (inactive)
O=C1CCC(N2C(=O)c3ccccc3C2=O)C(=O)N1 (stereo unspecified) |  | -8.22% (inactive)
